PME-1 primary = PME-1 (human) inhibition; inhibition, % at 5.9 µM; recombinant PME-1, FP-Rh probe fluorescence polarization; AID 2130; Q9Y570; hit rate 0.53% among 320,000;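 active = inhibition above the campaign mean of all compounds plus 3 SD, cut at about 26% in these data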;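 also: competitive labeling of PME-1 active site by serine hydrolase directed probe; 0% = PME-1 with DMSO and 100% = wells lacking PME-1 enzyme; inhibitors block probe labeling so polarization falls and inhibition rises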
LYPLA2 counter = counter-screen for PME1 inhibitors: inhibitors of human LYPLA2 | hit rate 0.38% among 320,000 | recombinant LYPLA2, FP-Rh probe fluorescence polarization | AID 2177 | inhibition, % at 5.9 µM | O95372;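 active = inhibition above the screen-wide mean plus 3 SD, limit set per campaign, cut at about 26% in these data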;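 also: 0% = LYPLA2 with DMSO and 100% = wells lacking LYPLA2 enzyme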
Target sequence (O95372 whole entry, looked up): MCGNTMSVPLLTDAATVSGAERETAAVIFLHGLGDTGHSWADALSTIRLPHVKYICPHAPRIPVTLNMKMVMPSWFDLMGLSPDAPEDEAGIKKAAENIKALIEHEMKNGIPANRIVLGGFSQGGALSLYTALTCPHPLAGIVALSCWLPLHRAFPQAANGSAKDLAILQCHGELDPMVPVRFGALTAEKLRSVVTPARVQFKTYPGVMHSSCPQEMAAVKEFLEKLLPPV
PREPL inh = human PREPL enzyme inhibition; Q4J6C6; recombinant PREPL, fluorescence polarization activity-based probe; inhibition, % at 5.96 µM; hit rate 0.68% among 320,000; AID 2751; in the data active = inhibition above about 43%;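 also: 0% = enzyme with DMSO and 100% = wells lacking enzyme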
LYPLA1 counter = counter-screen for PME1 inhibitors: inhibitors of human LYPLA1; O75608; inhibition, % at 5.9 µM; hit rate 0.16% among 320,000; recombinant LYPLA1, FP-Rh probe fluorescence polarization;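 active = inhibition above the mean of all tested compounds plus 3 SD, set per campaign, cut at about 14% in these data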;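 also: inhibitors block serine hydrolase probe labeling of LYPLA1 so polarization falls; 0% = enzyme with DMSO and 100% = wells lacking LYPLA1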
Target sequence (O75608 whole entry, looked up): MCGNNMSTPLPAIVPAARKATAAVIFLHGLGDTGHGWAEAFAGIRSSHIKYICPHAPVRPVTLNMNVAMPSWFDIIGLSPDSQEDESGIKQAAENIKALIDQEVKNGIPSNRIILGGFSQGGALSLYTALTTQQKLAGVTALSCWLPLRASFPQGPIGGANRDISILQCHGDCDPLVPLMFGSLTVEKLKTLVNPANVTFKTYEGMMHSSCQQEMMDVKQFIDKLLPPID
Fam108B inh = blocks mouse Fam108B hydrolase in RBBP9 counter-screen. recombinant Fam108B, FP-Rh probe fluorescence polarization. inhibition, % at 9.51 µM. hit rate 0.33% among 300,000;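 active = inhibition above the screen mean inhibition plus 3 SD, computed separately per campaign, cut at about 18% in these data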;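 also: inhibitors lower polarization as less probe binds the enzyme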
Starred values were filed as active, the others as inactive; / = no result given. An excerpt weighted towards active compounds, which were near 1.3% of everything screened.

SMILES | PME-1 primary | LYPLA2 counter | PREPL inh | LYPLA1 counter | Fam108B inh
Cc1[nH]c2ccccc2c1/C=N/Nc1nc2ccccc2[nH]1 | 23.6 | -8.5 | 53.0* | -10.4 | 10.1
NC(=O)c1ccc(N2CCN(c3ccc(O)cc3)CC2)c([N+](=O)[O-])c1 | -0.7 | 31.5* | 3.9 | 9.3 | 4.6
CCOc1cccc2cc(C(C)=O)oc12 | -6.3 | -5.3 | -2.7 | -3.7 | 2.6
CCC(=O)NC(c1cccs1)c1cc([N+](=O)[O-])c2cccnc2c1O (stereo not drawn) | 27.2* | 3.7 | 3.4 | -1.2 | 10.5
COc1ccc(C(=O)CC(=O)C(=O)Nc2ccccc2Cl)cc1 | 4.3 | -0.3 | 1.3 | -1.5 | 5.7
CC(/C=C/c1ccccc1)NC(N)=O (stereo not drawn) | 3.4 | 1.6 | 0.7 | 0.3 | -0.5
O=C(Nc1ccc(N2CCOCC2)cc1)Nc1ccc(Cl)c(Cl)c1 | 28.1* | 4.8 | 36.6 | -7.0 | 14.0
O=C(CN1CCN(Cc2ccc3c(c2)OCO3)CC1)Nc1ccc2[nH]c(=O)[nH]c2c1 | / | / | 40.8 | / | /
Clc1ccc2nc(CN3CCCc4ccccc43)cn2c1 | 3.1 | 1.0 | 66.8* | -2.2 | 3.9
CCCSc1nnc(NC(=O)c2ccco2)s1 | 0.5 | -7.1 | -0.9 | -1.9 | 2.1
CCn1c2ccccc2c2cc(NC(=O)c3cccc([N+](=O)[O-])c3C)ccc21 | 2.4 | 7.2 | 26.1 | -2.4 | 10.0
CC(C)=CCc1cc2c(=O)c3c(O)c4c(cc3oc2c(O)c1O)OC(C)C4(C)C (stereo not drawn) | 29.7* | -36.9 | 17.1 | -29.2 | -2.5
O=C(N1CCOCC1)n1cnc2ccccc21 | 3.1 | 1.6 | -1.5 | -0.6 | -2.5
Nc1ccc(Nc2ccccc2N)cc1 | 2.7 | -5.4 | 94.4* | -4.0 | 9.0
Cc1cc(-c2nnc(SCC(=O)Nc3nc(-c4ccc(Cl)cc4)cs3)o2)no1 | 27.9* | -15.8 | -12.7 | -9.0 | -7.4
Nc1c(S(=O)(=O)c2cccs2)c2nc3ccccc3nc2n1/N=C/c1cccc(O)c1 | -75.3 | -55.9 | -27.4 | -50.3 | -45.4
COc1ccccc1C(=O)NC(=S)Nc1cccc2cc(O)ccc12 | 30.9* | -6.0 | 2.9 | -5.9 | 5.3
CC(=O)NC1=C(C#N)C(c2ccccc2)c2c(ccc3ccccc23)O1 (stereo not drawn) | -10.5 | -0.1 | -4.3 | 0.3 | -5.6
COc1ccc(-c2cc(C(=O)N3CCN(C(=O)c4ccccc4F)CC3)[nH]n2)cc1 | 30.4* | 10.0 | -3.4 | 5.9 | 0.4
COC(=O)c1ccc(NC(=S)NC2CC3CCC2C3)cc1 (stereo not drawn) | 6.0 | -5.9 | 7.3 | -7.8 | 5.5
C#CCOCCOCCOCCNc1nc(N2CCN(C(=O)CCCCCCCCCCNC(=O)[C@H]([C@@H](C)CC)n3cc(CCCCCN)nn3)CC2)nc(N2CCN(C(=O)CCCCCCCCCCNC(=O)[C@@H]([C@H](C)CC)n3cc(CCCCCN)nn3)CC2)n1 | -8.9 | 57.4* | 59.4* | 6.9 | -6.7
NC1=NC[C@H](Cc2ccccc2)N1CC1CCCCC1 | -0.5 | 0.9 | 6.1 | -0.9 | 6.3
CN(C)CCCn1c(=O)n(CCc2ccccc2)c(=O)c2c3c(sc21)CCCCC3 | 1.8 | -4.8 | 21.5 | 0.5 | 8.0
FC(F)(F)c1cccc(NC(=S)NNC(=S)Nc2cccc(C(F)(F)F)c2)c1 | 33.4* | -20.9 | 22.1 | -20.6 | 13.0
COc1ccc(NC(=O)CSc2nc3nc(-c4cccs4)cc(C(F)(F)F)c3c(=O)[nH]2)c(OC)c1 | 45.7* | -5.5 | 7.3 | -7.9 | -1.1
SMILES | PME-1 primary | LYPLA2 counter | PREPL inh | LYPLA1 counter | Fam108B inh
COc1ccc(-c2c[n+]3c4n2CCCCC4=C(c2ccc(Br)cc2)C3)cc1 | -0.5 | 0.4 | 49.2* | -0.8 | 4.2
Oc1ccc(/C=N/Nc2ccc(C(F)(F)F)cn2)cc1 | 10.0 | -4.9 | 8.9 | -2.7 | 3.2
COC(=O)c1c(C)[nH]c(O)c1C=Nc1ccc(C(C)C)cc1 | 15.1 | 0.0 | 47.0* | 2.1 | 7.3
O=c1[nH]c(N/N=C\c2ccc3c(c2)OCO3)nc2ccccc12 | 29.5* | 7.3 | 41.5 | 6.5 | 3.5
Cc1cc(C)c(C#N)c(SCc2ccccc2[N+](=O)[O-])n1 | 8.6 | 18.9 | 0.4 | -1.0 | 0.0
COc1ccc(S(=O)(=O)N2CCCCCC2)cc1C(=O)NCCOc1ccc(C)cc1 | 28.0* | 3.6 | 17.9 | -0.7 | -1.6
Cc1ccc(N2C(=O)CC(N3CCN/C3=C3\CC/C(=C\c4ccccc4)C3=O)C2=O)cc1 (stereo not drawn) | 1.6 | 1.0 | 32.0 | -3.0 | -1.6
Cc1oc(-c2ccc3ccccc3c2)nc1CN(C)C(C)c1ccncn1 (stereo not drawn) | 28.9* | -8.7 | 16.2 | -1.9 | -2.6
O=C(NNC(=O)c1cc2cc(Br)ccc2oc1=O)c1ccc(O)cc1O | 34.3* | -3.7 | 13.9 | -4.2 | 1.1
S=C(c1cn(Cc2ccc(Br)cc2)c2ccccc12)N1CCOCC1 | -1.0 | 1.4 | 49.7* | -3.9 | 0.3
O=C(COC(=O)c1cc(-c2cccc3ccccc23)nc2ccccc12)NC1CCS(=O)(=O)C1 (stereo not drawn) | 42.6* | 19.1 | 36.2 | 13.8 | 14.5
Nc1ccc(Nc2nc3ccccc3[nH]2)cc1 | 39.8* | 5.0 | 41.8 | -7.6 | 16.8
CC(C)CCN1C(=O)c2ccc(C(=O)OCC(=O)N(CC(C)C)C3CCS(=O)(=O)C3)cc2C1=O (stereo not drawn) | / | / | 7.3 | / | /
CCc1noc(C)c1C(=O)Nc1ccc(S(=O)(=O)N2CCC(C)CC2)cc1 | -1.4 | 1.8 | 5.3 | -2.5 | -2.4
Cc1ccc(OCCn2cnc3cc([N+](=O)[O-])ccc3c2=O)cc1 | -0.2 | -2.2 | 27.6 | -2.7 | -0.3
COc1ccc(C2c3ccc4ccccc4c3Oc3ncn(CCN4CCOCC4)c(=N)c32)cc1 (stereo not drawn) | 1.5 | -12.0 | 43.6* | -13.2 | 1.5
COC(=O)N1C(=O)[C@](c2ccsc2)(C(C)C)N1C(=O)OC | 25.2 | -4.8 | 3.6 | 0.0 | -0.5
O=C(OCC(=O)c1c[nH]c2ccccc12)c1ccc([N+](=O)[O-])s1 | 16.1 | 1.1 | 10.3 | -2.7 | 8.5
CN1CCN(C2=C(Cl)C(=O)C(c3cnc(N4CCCCC4)s3)=C(Cl)C2=O)CC1 | 12.0 | 8.2 | 49.7* | 0.4 | 6.4
CCOc1cc(C(=O)Nc2ccccc2F)cc(Br)c1OCC | 4.8 | 3.2 | 3.6 | -3.7 | -3.7
O=C1c2cccc3c([N+](=O)[O-])ccc(c23)C(=O)N1c1ccc(Cl)cn1 | 27.6* | -6.3 | 26.1 | -10.0 | 7.3
O=C1c2c(O)cccc2C(C2OC(CO)[C@@H](O)[C@H](O)[C@H]2O)c2cc(CO)cc(O)c21 (stereo partly drawn) | -4.7 | -6.2 | 12.8 | -2.1 | /
Cc1ccc(S(=O)(=O)NCC(=O)OCC(=O)Nc2cccc(S(=O)(=O)NC3=NCCCCC3)c2)cc1C | -1.1 | 1.3 | -7.5 | 2.6 | -3.4
Cc1cc(C(=O)c2ccc3ccccc3c2)c(C)o1 | -8.9 | 4.1 | -1.0 | 1.6 | 0.9
CCN(c1ccccc1)S(=O)(=O)c1ccc(OC)c(NC(=O)CNCCc2ccccc2)c1 | 28.2* | 2.8 | 6.2 | -1.9 | -2.9
CCOc1cccc(CNc2ccc(O)cc2)c1OCc1ccccc1Cl | 33.7* | 19.7 | 29.5 | 6.8 | 5.9
COc1ccc(-c2cc(-c3c(O)c(OC)c4occc4c3OC)[nH]n2)cc1 | 32.6* | 10.6 | 27.7 | -5.3 | 11.4
CCOC(=O)c1sc(N)c(C(=O)Nc2ccccc2OC)c1C | 28.8* | 2.8 | 18.5 | 0.0 | 2.8
Cc1[nH]nc(SCC(=O)NCc2ccc(Cl)cc2)c1[N+](=O)[O-] | -0.3 | -3.1 | -1.9 | 1.0 | -1.3
